Test results taken from ChEMBL document CHEMBL1961873, “Compounds: GSK PKIS; Assays: Nanosyn kinase panel” (2012).

Experiments:
[1] = target: Dual specificity protein kinase CLK3 (Homo sapiens) (UniProt P49761); conditions: at 1 µM;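 further: each value is the mean inhibition of CLK3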
[2] = target: Dual specificity tyrosine-phosphorylation-regulated kinase 1A (Homo sapiens) (UniProt Q13627); conditions: at 0.1 µM
[3] = target: Dual specificity tyrosine-phosphorylation-regulated kinase 1A (Homo sapiens) (UniProt Q13627); conditions: at 1 µM
[4] = target: Dual specificity tyrosine-phosphorylation-regulated kinase 1B (Homo sapiens) (UniProt Q9Y463); conditions: at 0.1 µM
[5] = target: Dual specificity tyrosine-phosphorylation-regulated kinase 1B (Homo sapiens) (UniProt Q9Y463); conditions: at 1 µM
[6] = target: T1, Dual specificity tyrosine-phosphorylation-regulated kinase 2 (Homo sapiens) (UniProt Q92630); conditions: at 0.1 µM
T1 sequence (whole entry): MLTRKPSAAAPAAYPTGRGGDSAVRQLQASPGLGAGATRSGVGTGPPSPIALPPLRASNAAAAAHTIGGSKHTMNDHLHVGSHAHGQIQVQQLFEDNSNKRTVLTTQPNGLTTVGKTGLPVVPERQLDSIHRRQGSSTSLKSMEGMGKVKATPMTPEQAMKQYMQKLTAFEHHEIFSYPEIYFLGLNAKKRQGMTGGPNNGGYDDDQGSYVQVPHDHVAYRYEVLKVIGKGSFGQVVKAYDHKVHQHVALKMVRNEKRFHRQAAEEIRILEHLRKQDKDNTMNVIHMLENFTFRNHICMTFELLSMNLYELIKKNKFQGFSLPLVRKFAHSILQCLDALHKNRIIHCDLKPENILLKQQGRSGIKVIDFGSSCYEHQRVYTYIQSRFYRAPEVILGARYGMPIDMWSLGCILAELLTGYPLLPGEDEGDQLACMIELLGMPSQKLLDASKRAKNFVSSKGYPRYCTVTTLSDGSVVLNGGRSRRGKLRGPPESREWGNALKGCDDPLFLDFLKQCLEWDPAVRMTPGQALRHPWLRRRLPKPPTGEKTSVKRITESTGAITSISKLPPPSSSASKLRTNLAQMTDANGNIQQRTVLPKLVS

[7] = target: T1, Dual specificity tyrosine-phosphorylation-regulated kinase 2 (Homo sapiens); conditions: at 1 µM
[8] = target: Glycogen synthase kinase-3 alpha (Homo sapiens) (UniProt P49840); conditions: at 0.1 µM
[9] = target: Glycogen synthase kinase-3 alpha (Homo sapiens) (UniProt P49840); conditions: at 1 µM
[10] = target: Glycogen synthase kinase-3 beta (Homo sapiens) (UniProt P49841); conditions: at 0.1 µM
[11] = target: Glycogen synthase kinase-3 beta (Homo sapiens) (UniProt P49841); conditions: at 1 µM
[12] = target: Homeodomain-interacting protein kinase 1 (Homo sapiens) (UniProt Q86Z02); conditions: at 0.1 µM
[13] = target: Homeodomain-interacting protein kinase 1 (Homo sapiens) (UniProt Q86Z02); conditions: at 1 µM
[14] = target: T2, Homeodomain-interacting protein kinase 4 (Homo sapiens) (UniProt Q8NE63); conditions: at 0.1 µM
T2 sequence (whole entry): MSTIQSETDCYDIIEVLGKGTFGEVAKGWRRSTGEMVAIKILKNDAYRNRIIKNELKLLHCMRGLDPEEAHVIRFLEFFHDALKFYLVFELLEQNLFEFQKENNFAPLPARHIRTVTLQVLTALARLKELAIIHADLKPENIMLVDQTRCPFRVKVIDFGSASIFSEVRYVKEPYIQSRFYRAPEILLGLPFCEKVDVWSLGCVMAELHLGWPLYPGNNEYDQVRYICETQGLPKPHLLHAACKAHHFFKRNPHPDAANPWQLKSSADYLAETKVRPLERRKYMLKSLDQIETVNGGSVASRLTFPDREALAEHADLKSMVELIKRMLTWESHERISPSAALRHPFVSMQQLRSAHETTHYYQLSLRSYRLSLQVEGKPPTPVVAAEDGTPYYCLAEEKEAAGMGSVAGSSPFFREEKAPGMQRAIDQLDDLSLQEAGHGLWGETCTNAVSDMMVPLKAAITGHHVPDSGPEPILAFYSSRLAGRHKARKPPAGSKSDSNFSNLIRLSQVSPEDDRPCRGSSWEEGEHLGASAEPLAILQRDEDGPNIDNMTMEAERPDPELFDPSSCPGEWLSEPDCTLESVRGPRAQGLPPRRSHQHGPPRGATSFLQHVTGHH

[15] = target: T2, Homeodomain-interacting protein kinase 4 (Homo sapiens); conditions: at 1 µM
[16] = target: Mitogen-activated protein kinase 9 (Homo sapiens) (UniProt P45984); conditions: at 0.1 µM
[17] = target: Mitogen-activated protein kinase 9 (Homo sapiens) (UniProt P45984); conditions: at 1 µM
[18] = target: Mitogen-activated protein kinase 1 (Homo sapiens) (UniProt P28482); conditions: at 0.1 µM
[19] = target: Mitogen-activated protein kinase 1 (Homo sapiens) (UniProt P28482); conditions: at 1 µM
[20] = target: Mitogen-activated protein kinase 3 (Homo sapiens) (UniProt P27361); conditions: at 0.1 µM;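 further: each value is a mean inhibition figure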
Sequence of Mitogen-activated protein kinase 3 (Homo sapiens) (P27361 whole entry): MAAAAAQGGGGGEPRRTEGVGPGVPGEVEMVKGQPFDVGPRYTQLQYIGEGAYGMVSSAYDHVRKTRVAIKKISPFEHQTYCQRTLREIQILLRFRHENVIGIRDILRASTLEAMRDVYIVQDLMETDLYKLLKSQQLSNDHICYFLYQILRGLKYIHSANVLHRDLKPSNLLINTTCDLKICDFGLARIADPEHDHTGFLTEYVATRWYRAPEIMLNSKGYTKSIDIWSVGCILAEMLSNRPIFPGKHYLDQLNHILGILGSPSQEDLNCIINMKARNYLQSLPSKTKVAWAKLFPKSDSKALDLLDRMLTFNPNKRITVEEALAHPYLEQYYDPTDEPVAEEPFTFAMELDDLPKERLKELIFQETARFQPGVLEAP

Sequence of Mitogen-activated protein kinase 1 (Homo sapiens) (P28482 whole entry): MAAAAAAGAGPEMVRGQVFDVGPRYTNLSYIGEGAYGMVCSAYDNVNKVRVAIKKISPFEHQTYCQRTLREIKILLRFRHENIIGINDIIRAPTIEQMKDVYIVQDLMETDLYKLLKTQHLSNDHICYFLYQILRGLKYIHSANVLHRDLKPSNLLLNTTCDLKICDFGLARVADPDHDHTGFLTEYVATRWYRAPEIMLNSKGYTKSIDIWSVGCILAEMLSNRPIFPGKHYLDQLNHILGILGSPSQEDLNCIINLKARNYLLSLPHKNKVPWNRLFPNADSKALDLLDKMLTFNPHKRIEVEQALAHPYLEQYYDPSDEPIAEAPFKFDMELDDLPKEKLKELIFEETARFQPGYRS
Sequence of Homeodomain-interacting protein kinase 1 (Homo sapiens) (Q86Z02 whole entry, looked up): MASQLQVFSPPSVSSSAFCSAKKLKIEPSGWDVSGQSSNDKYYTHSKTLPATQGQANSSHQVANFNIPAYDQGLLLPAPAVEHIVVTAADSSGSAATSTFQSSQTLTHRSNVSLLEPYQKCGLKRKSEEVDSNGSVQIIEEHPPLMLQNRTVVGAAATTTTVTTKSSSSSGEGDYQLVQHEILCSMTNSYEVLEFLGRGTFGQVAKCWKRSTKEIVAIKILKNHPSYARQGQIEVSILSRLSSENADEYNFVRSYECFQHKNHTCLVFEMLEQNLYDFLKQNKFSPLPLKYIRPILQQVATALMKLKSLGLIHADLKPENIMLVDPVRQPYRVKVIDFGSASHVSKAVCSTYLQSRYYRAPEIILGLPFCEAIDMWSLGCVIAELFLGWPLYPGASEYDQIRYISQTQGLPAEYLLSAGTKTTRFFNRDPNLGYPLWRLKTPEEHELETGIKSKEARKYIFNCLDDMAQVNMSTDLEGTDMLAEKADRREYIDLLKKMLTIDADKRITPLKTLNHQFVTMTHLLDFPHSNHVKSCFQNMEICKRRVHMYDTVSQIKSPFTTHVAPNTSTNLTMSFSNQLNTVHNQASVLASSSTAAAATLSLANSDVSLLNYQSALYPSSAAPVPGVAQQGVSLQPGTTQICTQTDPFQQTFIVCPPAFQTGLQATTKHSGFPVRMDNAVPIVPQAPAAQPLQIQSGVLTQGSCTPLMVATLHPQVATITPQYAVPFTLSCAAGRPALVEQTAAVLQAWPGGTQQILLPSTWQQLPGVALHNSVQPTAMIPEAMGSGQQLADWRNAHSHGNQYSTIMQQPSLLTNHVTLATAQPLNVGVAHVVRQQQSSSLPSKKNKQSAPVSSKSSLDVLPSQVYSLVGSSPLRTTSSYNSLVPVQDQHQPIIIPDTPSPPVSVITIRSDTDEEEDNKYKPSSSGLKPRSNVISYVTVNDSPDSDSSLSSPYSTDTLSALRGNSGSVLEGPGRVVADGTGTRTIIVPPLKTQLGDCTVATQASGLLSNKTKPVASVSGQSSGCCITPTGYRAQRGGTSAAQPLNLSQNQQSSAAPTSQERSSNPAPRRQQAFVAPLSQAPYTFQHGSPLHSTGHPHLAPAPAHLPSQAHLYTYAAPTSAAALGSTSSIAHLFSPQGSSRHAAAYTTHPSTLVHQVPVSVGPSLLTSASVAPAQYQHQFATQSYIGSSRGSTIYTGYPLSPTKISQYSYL
Sequence of Dual specificity tyrosine-phosphorylation-regulated kinase 1B (Homo sapiens) (Q9Y463 whole entry, looked up): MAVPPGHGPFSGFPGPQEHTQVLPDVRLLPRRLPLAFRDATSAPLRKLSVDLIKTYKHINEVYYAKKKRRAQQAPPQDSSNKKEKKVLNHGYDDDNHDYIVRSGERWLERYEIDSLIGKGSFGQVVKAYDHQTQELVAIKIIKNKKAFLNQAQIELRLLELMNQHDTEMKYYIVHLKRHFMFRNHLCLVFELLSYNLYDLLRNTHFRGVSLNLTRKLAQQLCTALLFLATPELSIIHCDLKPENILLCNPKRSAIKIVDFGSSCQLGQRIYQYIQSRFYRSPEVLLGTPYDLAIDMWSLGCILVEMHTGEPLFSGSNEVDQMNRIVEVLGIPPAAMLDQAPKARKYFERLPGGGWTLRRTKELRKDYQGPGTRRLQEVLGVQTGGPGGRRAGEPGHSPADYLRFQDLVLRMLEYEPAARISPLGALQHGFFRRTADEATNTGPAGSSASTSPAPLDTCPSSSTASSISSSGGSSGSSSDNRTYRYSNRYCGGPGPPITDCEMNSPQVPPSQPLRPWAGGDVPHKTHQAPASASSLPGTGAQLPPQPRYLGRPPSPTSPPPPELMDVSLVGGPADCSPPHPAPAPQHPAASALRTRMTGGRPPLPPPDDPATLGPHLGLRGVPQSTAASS
Sequence of Glycogen synthase kinase-3 beta (Homo sapiens) (P49841 whole entry, looked up): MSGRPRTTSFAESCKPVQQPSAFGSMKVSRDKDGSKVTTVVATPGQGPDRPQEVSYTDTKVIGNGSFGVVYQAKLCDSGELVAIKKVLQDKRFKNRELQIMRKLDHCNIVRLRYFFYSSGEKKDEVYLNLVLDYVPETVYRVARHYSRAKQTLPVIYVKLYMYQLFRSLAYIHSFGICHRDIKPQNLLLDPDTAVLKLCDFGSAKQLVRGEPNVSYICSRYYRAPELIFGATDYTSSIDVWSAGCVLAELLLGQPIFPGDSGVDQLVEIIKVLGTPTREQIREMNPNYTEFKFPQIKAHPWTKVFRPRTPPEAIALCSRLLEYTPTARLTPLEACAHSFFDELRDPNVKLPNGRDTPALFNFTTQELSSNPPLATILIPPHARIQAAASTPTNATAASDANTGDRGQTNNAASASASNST
Sequence of Mitogen-activated protein kinase 9 (Homo sapiens) (P45984 whole entry, looked up): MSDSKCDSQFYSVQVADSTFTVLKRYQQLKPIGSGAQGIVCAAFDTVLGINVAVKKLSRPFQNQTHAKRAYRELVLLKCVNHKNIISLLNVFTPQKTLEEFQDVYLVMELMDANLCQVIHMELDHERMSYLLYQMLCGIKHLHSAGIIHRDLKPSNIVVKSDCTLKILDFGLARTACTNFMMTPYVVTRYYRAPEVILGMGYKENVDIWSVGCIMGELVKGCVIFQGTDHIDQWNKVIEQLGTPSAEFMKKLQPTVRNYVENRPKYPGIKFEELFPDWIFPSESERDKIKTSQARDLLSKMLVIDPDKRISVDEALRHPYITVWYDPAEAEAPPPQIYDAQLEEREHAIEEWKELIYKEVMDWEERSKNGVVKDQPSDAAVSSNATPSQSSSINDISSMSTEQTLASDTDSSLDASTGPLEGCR
Sequence of Dual specificity protein kinase CLK3 (Homo sapiens) (P49761 whole entry, looked up): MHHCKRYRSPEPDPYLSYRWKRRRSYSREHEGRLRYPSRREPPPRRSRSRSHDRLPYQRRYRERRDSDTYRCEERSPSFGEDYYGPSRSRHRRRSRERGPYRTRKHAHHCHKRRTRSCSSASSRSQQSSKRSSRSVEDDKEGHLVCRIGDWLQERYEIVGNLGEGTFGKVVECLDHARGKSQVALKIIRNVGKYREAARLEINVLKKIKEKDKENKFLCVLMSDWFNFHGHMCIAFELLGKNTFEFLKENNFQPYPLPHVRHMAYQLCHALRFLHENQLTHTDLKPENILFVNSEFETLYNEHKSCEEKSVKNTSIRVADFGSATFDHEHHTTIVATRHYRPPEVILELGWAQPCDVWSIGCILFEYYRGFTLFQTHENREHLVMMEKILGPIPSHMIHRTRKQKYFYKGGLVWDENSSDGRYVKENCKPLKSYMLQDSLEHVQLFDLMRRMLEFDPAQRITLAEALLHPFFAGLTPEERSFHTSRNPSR
Sequence of Glycogen synthase kinase-3 alpha (Homo sapiens) (P49840 2-483 limits assumed): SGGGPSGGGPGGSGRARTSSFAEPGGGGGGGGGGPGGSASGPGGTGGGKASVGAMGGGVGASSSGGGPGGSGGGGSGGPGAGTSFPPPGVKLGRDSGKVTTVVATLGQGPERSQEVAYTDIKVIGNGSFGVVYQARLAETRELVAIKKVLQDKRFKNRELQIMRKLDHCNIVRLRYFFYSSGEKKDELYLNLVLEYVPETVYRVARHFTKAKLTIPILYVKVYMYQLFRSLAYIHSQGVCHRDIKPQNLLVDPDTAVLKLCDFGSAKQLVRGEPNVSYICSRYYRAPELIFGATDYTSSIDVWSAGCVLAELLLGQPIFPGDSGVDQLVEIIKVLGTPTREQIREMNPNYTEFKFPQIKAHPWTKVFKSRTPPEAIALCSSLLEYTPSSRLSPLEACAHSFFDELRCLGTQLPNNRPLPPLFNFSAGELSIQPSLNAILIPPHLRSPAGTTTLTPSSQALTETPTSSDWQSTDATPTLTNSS

| SMILES | inhibition [1] | inhibition [2] | inhibition [3] | inhibition [4] | inhibition [5] | inhibition [6] | inhibition [7] | inhibition [8] | inhibition [9] | inhibition [10] | inhibition [11] | inhibition [12] | inhibition [13] | inhibition [14] | inhibition [15] | inhibition [16] | inhibition [17] | inhibition [18] | inhibition [19] | inhibition [20] |
| --- | --- | --- | --- | --- | --- | --- | --- | --- | --- | --- | --- | --- | --- | --- | --- | --- | --- | --- | --- | --- |
| Nc1nc(-c2cccc(Cl)c2)c(-c2ccc3ncccc3n2)s1 | 3.8% | 6.62% | 31.8% | -0.12% | 12.7% | 3.16% | 5.31% | 3.74% | 11.2% | 2.21% | 7.52% | 2.34% | 6.93% | 2.76% | 13.9% | 5.19% | 13.9% | 6.28% | 6.55% | 5.26% |
| COC(=O)c1sc(-n2cnc3cc(OC)c(OC)cc32)cc1OCc1ccccc1C(F)(F)F | 0.53% | 1.62% | 3.44% | -1.47% | -1.98% | 3.48% | 4.12% | 1.51% | 4.48% | -0.28% | 3.49% | -2.18% | -0.46% | -0.74% | 1.47% | 3.59% | 6.58% | 4.72% | 5.29% | 3.25% |
| COC(=O)Nc1nc2ccc(S(=O)(=O)c3ccc(NC(=O)Nc4cc(C(F)(F)F)ccc4F)cc3)cc2[nH]1 | 0.84% | 1.81% | 3.41% | 0.89% | 0.66% | 2.74% | 3.12% | 2.8% | 7.37% | 0.8% | 7.61% | -0.95% | 0.3% | -0.96% | 1.06% | 3.14% | 3.4% | 1.4% | 2.17% | 3% |
| c1ccc(COc2ccc(Nc3ncnc4ccc(-c5ccco5)cc34)cc2)cc1 | -0.29% | -1.32% | 3.87% | -0.39% | 0.34% | 0.31% | -1.53% | 1.11% | 1.51% | 0.28% | 2.25% | -3.03% | -3.68% | 0.31% | 1.89% | 1.39% | 1.07% | 2.65% | -3.36% | 0.95% |
| COc1ccc(-c2nn3ncccc3c2-c2ccnc(Nc3ccc4c(c3)OCCO4)n2)cc1 | -0.46% | -0.47% | -2.81% | -0.35% | -3.65% | 0.08% | -3.08% | 0.99% | 2.53% | -0.07% | 5.33% | -7.34% | -0.07% | 0.08% | -1.16% | 13% | 64.6% | -0.01% | 0.95% | 3.56% |
| N#Cc1c(NC(=O)CN2CCOCC2)sc2c1CCCC2 | 7.77% | 7.33% | 11% | 4.95% | 8.26% | 1.96% | 4.75% | 10.6% | 9.38% | 11% | 7.42% | 6.67% | 10.1% | 7.62% | 6.09% | 4.4% | 9.83% | 4.06% | 4.79% | 3.09% |
| Fc1ccc(-c2nn3ccccc3c2-c2ccncc2)cc1 | 0.88% | 0.99% | 3.18% | 0.03% | 2.03% | 0.76% | 1.76% | 1.02% | 6.14% | 1.33% | 10.7% | -1.55% | 0.97% | -0.72% | 0.37% | 4.3% | 25.4% | 0.83% | 1.21% | 1.33% |
| Cc1cccc(Nc2ncc(-c3ccccc3)o2)c1 | 0.79% | 1.29% | 4.26% | 0.51% | 2.16% | 3.21% | 5.94% | 4.32% | 12.3% | 3.23% | 12% | -1.62% | 9.25% | 1.22% | 8.11% | 5.28% | 7.95% | 3.91% | 5.08% | 5.66% |
| CCn1c(-c2nonc2N)nc2ccccc21 | 2.22% | 1.62% | 14.6% | 1.02% | 7.36% | 2.66% | 5.28% | 3.32% | 24% | 3.21% | 17.4% | 1.47% | 4.99% | 1.45% | 4.14% | 3.53% | 2.53% | 1.93% | 3.93% | 3.48% |
| CNC(=O)c1cc(-c2ccc(F)cc2)cc(-c2ccc(S(=O)(=O)N3CCCC3)cc2)c1N | 1.45% | 2.86% | 3.9% | -1.54% | -0.38% | 2.23% | 2.03% | 3.5% | 5.1% | 2.65% | 4.74% | -2.69% | -0.12% | -0.78% | 0.3% | 1.82% | 2.81% | 4.15% | 4.03% | 2.42% |
| COc1cc(N2CCN(C(C)C)CC2)ccc1Nc1nc(Nc2ccc(F)cc2C(N)=O)c2cc[nH]c2n1 | 13.2% | 45.2% | 86.5% | 49.1% | 76.6% | 5.36% | 36.4% | 3.88% | 5.19% | 2.71% | 7.27% | 33.9% | 73.7% | 44.8% | 75.1% | 65.5% | 89.1% | 2.91% | 15.3% | 2.87% |
| c1cc(-c2cnn3nc(N4CCOCC4)ccc23)nc(NC2CC2)n1 | 8.62% | 7.48% | 40.4% | 6.08% | 35.8% | 5.57% | 32.8% | 4.47% | 26.4% | 2.95% | 18.2% | 3.36% | 29% | 4.39% | 20.6% | 5.03% | 26.1% | 1.45% | 7.25% | 4.13% |
